# Hits are enriched below; roughly 1.8% of the tested compounds scored in any of these assays.
# Gli-Sufu block = Gli-Sufu pathway antagonists, primary screen, luciferase luminescence, Sufu-KO-LIGHT cells, uHTS; Sufu-KO-LIGHT fibroblasts, Gli luciferase reporter luminescence; inhibition, % at 5 µM; 340,000 tested, 0.74% active;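 active = inhibition above about 55%, limit read from the data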;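 also: 0% = DMSO-treated cells and 100% = wells with medium but no cells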
# 697 NFkB inh = inhibitors of PMA/ionomycin-induced NF-kB reporter, 697 cells, primary screen, B-cell NF-kB inhibitor project, cell-based, luminescence, uHTS. AID 435022, 2010. inhibition, % at 4 µM. 697 B-cell NF-kB luciferase reporter, 16 h. 330,000 tested, 0.33% active; in the data active = inhibition above about 35%
# Beta cell apopt = inhibitors of cytokine-induced beta cell apoptosis, primary screen, luminescence. protection from apoptosis, % (concentration not given with the values). INS-1E cytokine-induced death, ATP luminescence, 48 h; percent of positive-control rescue, neutral wells zero. 300,000 tested, 0.8% active;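 active = Every replicate reaches about 75%, or at least half do and their mean reaches it too, limit read from the data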;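 also: 0% = cytokine-treated negative control wells and 100% = positive control rescue; higher means more ATP so stronger rescue from cytokine killing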
# Jurkat NFkB inh = inhibitors of induced NF-kB luciferase reporter, primary screen, TCR NF-kB activation inhibitor project, cell-based, luminescence, uHTS | Jurkat, PMA/ionomycin-induced NF-kB luciferase reporter | inhibition, % at 4 µM | 330,000 tested, 0.53% active | AID 435003, 2010; in the data active = inhibition above about 50%
# Gli antag conf = Gli-SUFU pathway antagonists, confirmation, single concentration, luciferase luminescence, Sufu-KO-LIGHT cells; shares compounds with Gli-Sufu block; 2,500 tested, 40% active; inhibition, % at 5 µM; Gli luciferase reporter; AID 602428, 2012;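 active = mean inhibition at 5 µM reaching about 45%, limit read from the data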;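 also: plate controls were DMSO-treated cells for no effect and wells lacking cells for full effect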
# SufuKO cytotox = cytotoxicity in Sufu-KO-LIGHT cells, confirmation, cytotoxicity control for Gli-SUFU antagonist project, cell-based, ATP luminescence, single concentration. shares compounds with Gli-Sufu block. cytotoxicity, % at 5 µM. 2,500 tested, 32% active. AID 651994, 2013;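 active = mean cytotoxicity at 5 µM above about 25%, limit read from the data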;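 also: cells exposed to compound overnight for roughly 16 to 18 hours; plate controls were DMSO wells with cells for no effect and medium without cells for full effect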
# Wnt3a cs = Wnt3a reporter signal inhibition, confirmation, counter-screen for Gli-SUFU antagonist project, Wnt-LIGHT cells, luminescence, single concentration; shares compounds with Gli-Sufu block; Wnt3a-driven luciferase reporter; inhibition, % at 6.25 µM; 2,500 tested, 20% active; AID 651995, 2013;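 active = mean inhibition above about 25%, limit read from the data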
# Starred values were filed as active, the others as inactive; · = no result given.
SMILES,Gli-Sufu block,697 NFkB inh,Beta cell apopt,Jurkat NFkB inh,Gli antag conf,SufuKO cytotox,Wnt3a cs
CCN(CC(=O)Nc1cc(Cl)ccc1C)C(=O)CSCc1c(C)noc1C,52,8,0,-1,13,22,-10
CC1Cc2ccccc2N1C(=O)C1CCCN1S(=O)(=O)c1ccc(Cl)cc1 (stereo not drawn),99*,-48,-5,-13,20,14,-32
CSC1SCC2C(=O)N(C)C(C(C)C)C(=O)OCC(NC(=O)c3cnc4ccccc4n3)C(=O)NC(C)C(=O)N(C)C1C(=O)N(C)C(C(C)C)C(=O)OCC(NC(=O)c1cnc3ccccc3n1)C(=O)NC(C)C(=O)N2C (stereo not drawn),80*,·,·,·,85*,73*,102*
COc1ccc(C(=O)N/N=C(\C)CC(=O)NC2CCCCC2)c(OC)c1,-22,25,3,2,·,·,·
CCCCN(C(=O)C1=NN(c2ccccc2)C(=O)CC1)c1c(N)n(CCC)c(=O)[nH]c1=O,-2,11,-4,1,·,·,·
CC1(C)C2CCC1(C)C(OCC[N+](C)(C)CC(=O)OC1CCCCC1)C2 (stereo not drawn),79*,2,47,2,75*,32*,22
CCOC(=O)N1CCN(C(=O)c2ccc3c(c2)N(C)C(=O)/C(=C\c2ccc(OCC)c(OC)c2)S3)CC1,-8,-64,·,12,·,·,·
COc1ccccc1CCC(=O)OCC(=O)Nc1ccc(S(N)(=O)=O)cc1,11,-2,-9,-3,·,·,·
O=C(Nc1nnc(-c2ccco2)o1)c1ccc2ccccc2c1,97*,11,·,-1,8,2,-14
COc1ccc(NC(=O)CSc2ncnc3c2cnn3Cc2ccccc2)cc1OC,5,-5,-3,16,·,·,·
CC/C(=N\NC(=O)Cc1ccc(Br)cc1)c1cccs1,-10,9,-8,-2,·,·,·
COc1cc2c(c(OC)c1OC)-c1ccc(SC)c(=O)cc1C(NC(=O)C(F)(F)F)CC2 (stereo not drawn),51,·,·,·,60*,61*,41*
CC12CCC(=O)C=C1CCC1C2C(O)CC2(C)C(c3csc(N)n3)CCC12 (stereo not drawn),59*,·,·,·,61*,18,32*
Cc1ccc(-c2noc(C3CCCN(C(=O)c4ccc(C(C)(C)C)cc4)C3)n2)o1 (stereo not drawn),50,-11,4,12,34,1,-69
Cc1ccc(NC(=O)C(=O)NCC2CCCO2)cc1C (stereo not drawn),-34,-89,-1,-78,·,·,·
COC(=O)c1cc(=O)n(Cc2ccco2)c(=Nc2ccc(F)c(Cl)c2)s1,6,13,14,3,·,·,·
O=C(NC1CCCC1)C(c1ccccc1)N(Cc1cccnc1)C(=O)Cc1cccs1 (stereo not drawn),57*,1,-8,-30,23,0,6
Cc1cc(NC(=O)CSc2nc(C)c(C)n2CC(C)C)no1,-4,-7,-2,1,·,·,·
CC(=O)Nc1ccc(N2C(=O)CSC2c2c(F)cccc2Cl)cc1 (stereo not drawn),52,11,-18,1,9,13,-15
Clc1ccc(-n2ncc3c(NCCN4CCOCC4)ncnc32)cc1,54,-45,-5,-19,66*,18,59*
Oc1ccc(N=Nc2ccc3c(c2)OCCO3)c2cccnc12,·,-119,·,32,·,·,·
CC(C)(C)c1[nH]nc2c1C(c1ccco1)C(C#N)=C(N)O2 (stereo not drawn),54,1,-7,4,10,24,-13
CNc1nc(NCc2ccccc2)c2ccccc2n1,57*,-31,37,28,40,15,-10
Cc1ccsc1CNc1ncnc2ccc(-c3c(C)noc3C)cc12,53,24,-12,-7,62*,25*,-3
CCc1nc(N2CCN(C(=O)c3ccco3)CC2)c2c3c(sc2n1)CCCC3,6,-21,-13,12,·,·,·
SMILES,Gli-Sufu block,697 NFkB inh,Beta cell apopt,Jurkat NFkB inh,Gli antag conf,SufuKO cytotox,Wnt3a cs
O=C(NCC(c1ccco1)N1CCN(c2ccc(F)cc2)CC1)c1ccco1 (stereo not drawn),-8,4,1,9,·,·,·
Cc1cccc(N=C2NN=C(c3c(C)[nH]c4ccccc34)CS2)c1,-2,-20,8,-17,·,·,·
CC(=O)c1cccc(NS(=O)(=O)c2ccc(-c3cnc(C4CC4)o3)cc2)c1,55,16,45,43,49*,17,-8
COc1ccc(COc2ccccc2C(=O)NCc2ccccc2)cc1F,53,-49,·,15,20,15,12
Cc1ccc(S(=O)(=O)NCCC(=O)N2CCCCCCC2)cc1,96*,1,3,-9,13,1,-11
O=C(CCNS(=O)(=O)c1ccccc1)N1CCCCCCC1,-21,15,3,1,·,·,·
CCCCCCCCCCCC1N=C(N)NC(CCCO)=C1C(=O)OC (stereo not drawn),78*,·,·,·,23,10,27*
CN1CCN(c2ccc(NC(=O)c3cc([N+](=O)[O-])ccc3N3CCOCC3)cc2)CC1,12,13,-2,-6,·,·,·
C/C(=N\NC(=O)c1ccn(C)n1)c1ccc(NC(=O)C2CCC2)cc1,72*,-13,-1,0,21,14,18
CC(=O)Nc1ccc(OCC(=O)NC(C)C(C)C)cc1 (stereo not drawn),3,-3,-8,-14,·,·,·
COc1cc(OC)c(/C=N/NC(=O)COc2cccc3cccnc23)c(OC)c1,56*,2,0,-23,13,-11,8
CCCn1c(C2CCCN2c2nc(-c3cccc(Br)c3)cs2)nc2cc(Cl)c(Cl)cc21 (stereo not drawn),-2,-17,3,3,·,·,·
C(=NN1CCCCCC1)c1ccc2ccccc2n1,68*,·,·,·,89*,73*,106*
O=c1[nH]c(C2CCN(S(=O)(=O)c3ccccc3F)CC2)nc2c1nnn2Cc1ccc(F)cc1,6,5,2,7,·,·,·
Cc1cc(C)c(C(=O)CN2C(=O)NC3(CCC(C)CC3)C2=O)cc1C (stereo not drawn),2,0,-3,-2,·,·,·
Cc1ccc2c(c1)c(N=Nc1ccc([N+](=O)[O-])cc1)c(O)n2C,51,13,-3,10,37,14,-14
Nc1nc(SCC(=O)Nc2cccc(Oc3ccccc3)c2)n[nH]1,53,-2,-2,-3,20,2,-5
c1csc(-c2ccc(N3CCOCC3)nn2)c1,-35,-69,25,-37,·,·,·
CCCCNc1c(-c2ccc(OC)c(Sc3ccc(OC)cc3)c2)nc2ccccn12,54,-24,·,-4,57*,26*,3
CN(CCOc1ccccc1)C(=O)CCc1nc2sc3c(c2c(=O)[nH]1)CCCC3,-8,-7,-4,-13,·,·,·
